Results published in the supplement of paper PMC10849652.
Of roughly 7,900 targets only a part is listed; those with a hit were picked by preference. About 0.6% of all pairs of compound and target were hits.

Legend:
Test in all cases: log2 fold change, soluble protein after heating vs DMSO (PISA); higher = thermal stabilisation; K562 cells, 10 uM, 30 min; active = over 0.2 and 3.5 SD of the protein, either way, in both replicates (recomputed)
[1] = compound: CC[C@@H]1C(=O)N(C)c2cnc(Nc3ccc(C(=O)NC4CCN(C)CC4)cc3OC)nc2N1C1CCCC1
Outline: (§1)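 Aliquots of K562 cells (2×10^6 cells/mL) treated with 10 μM compound for 30 min were heated for 3 min over 48°C-58°C. After pooling and extraction in PBS with 0.5% NP-40 at 4°C, soluble protein from a 21,000xg, 90 min spin was quantified by TMTpro 16plex LC-MS/MS with channel sums equalised. Thermal stability is expressed against control samples, from duplicates, as a log2 fold change.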

volasertib = compound: CC[C@@H]1C(=O)N(C)c2cnc(Nc3ccc(C(=O)N[C@H]4CC[C@H](N5CCN(CC6CC6)CC5)CC4)cc3OC)nc2N1C(C)C [volasertib]
Outline: as §1

[2] = compound: CC[C@H](C)N1C=C(C2=C(C=C(C=C21)C3=CN=C(C=C3)N4CCNCC4)C(=O)NCC5=C(C=C(NC5=O)C)C)C
Outline: as §1

epoxomicin = compound: CC[C@H](C)[C@@H](C(=O)N[C@@H]([C@@H](C)O)C(=O)N[C@@H](CC(C)C)C(=O)[C@]1(CO1)C)NC(=O)[C@H]([C@@H](C)CC)N(C)C(=O)C [epoxomicin]
Outline: as §1

[3] = compound: CCn1c(C(=O)N(C2CC2)C2CC2)cc2c3c(ncn3C)c(Nc3cc(C)n(C)n3)nc21
Outline: as §1

[4] = compound: CCn1cc(-c2ccnc3[nH]c(-c4cccc(CN(C)C)c4)cc23)c(-c2ccc(NC(=O)N(C)C)cc2)n1
Outline: as §1

[5] = compound: CN(C)CC(=O)Nc1ccc2[nH]c(=O)c3ccccc3c2c1
Outline: as §1

rosiglitazone = compound: CN(CCOC1=CC=C(C=C1)C[C@H]2C(=O)NC(=O)S2)C3=CC=CC=N3 (racemic) [rosiglitazone]
Outline: as §1

[6] = compound: CN1C2=C(C3=C1C(=O)N(N=C3)CC4=CC(=CC=C4)N)SC(=C2)S(=O)C
Outline: as §1

[7] = compound: CN1CCC(CNc2ccc3ncc(-c4cccc(OC(F)(F)F)c4)n3n2)CC1
Outline: as §1

saracatinib = compound: CN1CCN(CCOc2cc(OC3CCOCC3)c3c(Nc4c(Cl)ccc5c4OCO5)ncnc3c2)CC1 [saracatinib]
Outline: as §1

sotrastaurin = compound: CN1CCN(c2nc(C3=C(c4c[nH]c5ccccc45)C(=O)NC3=O)c3ccccc3n2)CC1 [sotrastaurin]
Outline: as §1

alvocidib = compound: CN1CC[C@H](c2c(O)cc(O)c3c(=O)cc(-c4ccccc4Cl)oc23)[C@H](O)C1 [alvocidib]
Outline: as §1

Tubastatin A = compound: CN1CCc2c(c3ccccc3n2Cc2ccc(C(=O)NO)cc2)C1 [Tubastatin A]
Outline: as §1

[8] = compound: CNC(=O)C1=CC=CC=C1NC2=NC(=NC=C2Cl)NC3=C(C=C(C=C3)N4CCOCC4)OC
Outline: as §1

defactinib = compound: CNC(=O)c1ccc(Nc2ncc(C(F)(F)F)c(NCc3nccnc3N(C)S(C)(=O)=O)n2)cc1 [defactinib]
Outline: as §1

rucaparib = compound: CNCc1ccc(-c2[nH]c3cc(F)cc4c3c2CCNC4=O)cc1 [rucaparib]
Outline: as §1

[9] = compound: CNc1nc(-c2ccc3c(N)n[nH]c3c2)cc(N2C[C@@H](C(=O)NC3CCCCC3)CC[C@H]2C)n1
Outline: as §1

encorafenib = compound: COC(=O)N[C@@H](C)CNc1nccc(-c2cn(C(C)C)nc2-c2cc(Cl)cc(NS(C)(=O)=O)c2F)n1 [encorafenib]
Outline: as §1

[10] = compound: COC(=O)[C@H](CCSC)NC(=O)C1=C(C=C(C=C1)NC[C@H](CS)N)C2=CC=CC=C2
Outline: as §1

Measured: log2 fold change

PACS1 (UniProt Q6VY07)
inactive: [1] 0 | volasertib -0.03 | [2] 0.208 | epoxomicin -0.045 | [3] -0.025 | [4] -0.006 | [5] 0.006 | rosiglitazone 0.039 | [6] 0.029 | [7] 0.014 | saracatinib -0.018 | sotrastaurin -0.043 | alvocidib 0.002 | Tubastatin A 0.038 | [8] -0.076 | defactinib -0.045 | rucaparib 0.022 | [9] 0.037 | encorafenib -0.01 | [10] -0.018

MRPS15 (UniProt P82914)
inactive: [1] -0.021 | volasertib -0.048 | [2] 0.163 | epoxomicin -0.007 | [3] -0.084 | [4] -0.115 | [5] -0.01 | rosiglitazone 0.032 | [6] 0.049 | [7] 0.042 | saracatinib -0.134 | sotrastaurin -0.079 | alvocidib -0.057 | Tubastatin A 0.039 | [8] -0.07 | defactinib 0.035 | rucaparib 0.084 | [9] 0.115 | encorafenib 0.039 | [10] -0.01

NUCKS1 (UniProt Q9H1E3)
Sequence of UniProt Q9H1E3 (Q9H1E3 whole entry, looked up): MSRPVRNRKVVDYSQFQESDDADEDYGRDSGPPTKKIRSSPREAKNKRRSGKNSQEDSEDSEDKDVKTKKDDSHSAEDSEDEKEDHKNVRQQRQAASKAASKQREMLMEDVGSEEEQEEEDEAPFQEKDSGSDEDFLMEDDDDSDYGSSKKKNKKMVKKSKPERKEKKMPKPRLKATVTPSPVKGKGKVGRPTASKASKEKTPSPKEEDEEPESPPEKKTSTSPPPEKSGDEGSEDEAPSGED
inactive: [1] -0.061 | volasertib -0.012 | [2] -0.028 | epoxomicin 0.016 | [3] 0.033 | [4] 0.014 | [5] -0.073 | rosiglitazone 0.001 | [6] -0.043 | [7] -0.083 | saracatinib 0.006 | sotrastaurin 0.075 | alvocidib 0.115 | Tubastatin A -0.006 | [8] -0.167 | defactinib 0.048 | rucaparib 0.027 | [9] -0.071 | encorafenib -0.068 | [10] -0.006

PAFAH1B3 (UniProt Q15102)
Sequence of UniProt Q15102 (Q15102 whole entry, looked up): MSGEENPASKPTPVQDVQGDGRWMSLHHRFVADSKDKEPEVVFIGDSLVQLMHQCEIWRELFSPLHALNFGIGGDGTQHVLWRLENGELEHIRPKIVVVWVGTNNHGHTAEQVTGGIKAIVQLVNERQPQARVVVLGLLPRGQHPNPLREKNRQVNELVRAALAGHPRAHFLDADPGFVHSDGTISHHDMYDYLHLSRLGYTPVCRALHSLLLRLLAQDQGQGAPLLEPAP
inactive: [1] -0.017 | volasertib 0.011 | [2] 0.042 | epoxomicin 0.063 | [3] -0.102 | [4] -0.098 | [5] 0.069 | rosiglitazone 0.021 | [6] -0.012 | [7] 0.001 | saracatinib -0.109 | sotrastaurin -0.034 | alvocidib -0.082 | Tubastatin A 0.026 | [8] 0.001 | defactinib 0.021 | rucaparib 0.049 | [9] 0.002 | encorafenib -0.006 | [10] -0.071

MYLK (UniProt Q15746)
Sequence of UniProt Q15746 (Q15746 whole entry, looked up): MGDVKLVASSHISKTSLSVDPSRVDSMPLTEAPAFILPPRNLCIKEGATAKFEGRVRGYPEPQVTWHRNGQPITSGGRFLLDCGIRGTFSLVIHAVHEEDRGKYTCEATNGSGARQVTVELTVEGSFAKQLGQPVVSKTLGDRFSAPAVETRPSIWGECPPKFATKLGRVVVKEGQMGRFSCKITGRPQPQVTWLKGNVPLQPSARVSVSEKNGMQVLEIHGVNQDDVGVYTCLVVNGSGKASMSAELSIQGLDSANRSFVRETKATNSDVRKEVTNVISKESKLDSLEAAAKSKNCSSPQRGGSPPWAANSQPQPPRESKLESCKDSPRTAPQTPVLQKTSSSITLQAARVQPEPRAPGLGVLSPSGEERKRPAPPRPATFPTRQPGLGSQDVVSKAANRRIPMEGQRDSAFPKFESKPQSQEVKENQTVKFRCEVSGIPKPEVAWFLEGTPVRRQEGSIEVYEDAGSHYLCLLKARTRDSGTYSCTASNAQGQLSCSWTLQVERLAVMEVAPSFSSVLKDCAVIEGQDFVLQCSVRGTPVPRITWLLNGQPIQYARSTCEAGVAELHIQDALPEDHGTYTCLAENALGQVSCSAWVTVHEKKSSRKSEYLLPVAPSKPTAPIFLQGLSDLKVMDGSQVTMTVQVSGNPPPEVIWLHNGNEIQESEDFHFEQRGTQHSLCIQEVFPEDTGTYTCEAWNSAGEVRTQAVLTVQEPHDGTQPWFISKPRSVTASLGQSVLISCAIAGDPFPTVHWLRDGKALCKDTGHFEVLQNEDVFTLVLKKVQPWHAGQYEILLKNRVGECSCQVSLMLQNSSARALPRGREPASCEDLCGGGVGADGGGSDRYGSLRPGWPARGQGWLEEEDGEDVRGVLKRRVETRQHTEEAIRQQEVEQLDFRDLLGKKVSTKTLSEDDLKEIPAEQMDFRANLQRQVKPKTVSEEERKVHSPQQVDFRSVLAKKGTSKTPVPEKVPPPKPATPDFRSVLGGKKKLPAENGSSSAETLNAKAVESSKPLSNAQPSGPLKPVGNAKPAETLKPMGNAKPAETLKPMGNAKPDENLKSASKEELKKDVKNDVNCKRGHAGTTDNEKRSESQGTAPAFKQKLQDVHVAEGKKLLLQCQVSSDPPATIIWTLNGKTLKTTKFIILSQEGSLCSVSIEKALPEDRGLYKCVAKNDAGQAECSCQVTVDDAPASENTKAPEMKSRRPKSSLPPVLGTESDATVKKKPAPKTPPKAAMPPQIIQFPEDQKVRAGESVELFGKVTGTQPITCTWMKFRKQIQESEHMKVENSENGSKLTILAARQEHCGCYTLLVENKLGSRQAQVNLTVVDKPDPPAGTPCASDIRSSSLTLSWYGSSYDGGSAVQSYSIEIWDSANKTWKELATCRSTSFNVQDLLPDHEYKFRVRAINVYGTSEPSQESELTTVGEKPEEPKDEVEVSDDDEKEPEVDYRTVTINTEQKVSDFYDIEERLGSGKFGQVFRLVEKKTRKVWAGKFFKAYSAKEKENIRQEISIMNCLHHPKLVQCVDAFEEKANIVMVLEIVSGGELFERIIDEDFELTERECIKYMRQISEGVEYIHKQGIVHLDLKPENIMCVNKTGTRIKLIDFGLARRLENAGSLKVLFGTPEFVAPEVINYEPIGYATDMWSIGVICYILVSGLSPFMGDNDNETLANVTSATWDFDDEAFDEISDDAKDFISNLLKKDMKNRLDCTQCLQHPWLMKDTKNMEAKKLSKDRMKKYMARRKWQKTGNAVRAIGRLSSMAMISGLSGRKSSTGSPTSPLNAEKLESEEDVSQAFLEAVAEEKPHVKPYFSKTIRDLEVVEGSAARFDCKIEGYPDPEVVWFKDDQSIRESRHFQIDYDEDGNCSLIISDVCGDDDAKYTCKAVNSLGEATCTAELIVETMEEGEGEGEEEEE
inactive: [1] -0.015 | volasertib -0.148 | [2] -0.172 | [3] -0.047 | [4] 0.042 | [5] 0.184 | rosiglitazone 0.202 | [6] -0.126 | [7] -0.005 | saracatinib 0.177 | sotrastaurin -0.036 | alvocidib -0.091 | Tubastatin A 0.036 | [8] 0.716 | defactinib -0.034 | rucaparib -0.083 | [9] -0.079 | encorafenib 0.337 | [10] -0.216

NA (UniProt B2RBV5)
inactive: [1] 0.135 | volasertib 0.163 | [2] 0.049 | [4] 0.128 | rosiglitazone -0.009 | [7] -0.08 | sotrastaurin -0.057 | rucaparib -0.16 | encorafenib -0.09
active: epoxomicin 0.593

NPM3 (UniProt O75607)
Sequence of UniProt O75607 (O75607 whole entry, looked up): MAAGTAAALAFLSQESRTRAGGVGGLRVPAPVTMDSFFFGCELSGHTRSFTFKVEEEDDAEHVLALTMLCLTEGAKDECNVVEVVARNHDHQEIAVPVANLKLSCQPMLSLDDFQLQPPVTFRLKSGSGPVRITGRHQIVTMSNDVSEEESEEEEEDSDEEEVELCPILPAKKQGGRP
inactive: [1] 0.065 | volasertib 0.124 | [2] -0.099 | [3] 0.036 | [4] 0.014 | [5] -0.011 | rosiglitazone -0.122 | [6] 0.143 | [7] 0.145 | saracatinib 0 | sotrastaurin 0 | alvocidib 0.032 | Tubastatin A 0.031 | [8] -0.06 | defactinib 0.001 | rucaparib 0.155 | [9] -0.042 | encorafenib 0.034 | [10] -0.04

NAA11 (UniProt Q9BSU3)
Sequence of UniProt Q9BSU3 (Q9BSU3 whole entry, looked up): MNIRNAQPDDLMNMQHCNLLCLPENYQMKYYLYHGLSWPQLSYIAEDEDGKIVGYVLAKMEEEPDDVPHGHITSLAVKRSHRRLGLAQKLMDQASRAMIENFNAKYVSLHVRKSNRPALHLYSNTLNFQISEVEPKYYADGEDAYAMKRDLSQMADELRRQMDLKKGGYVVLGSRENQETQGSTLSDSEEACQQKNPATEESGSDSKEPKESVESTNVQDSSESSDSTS
inactive: [1] -0.013 | volasertib -0.041 | [2] 0.044 | epoxomicin 0.063 | [3] 0.015 | [5] -0.114 | rosiglitazone -0.053 | [6] 0.001 | saracatinib 0.033 | sotrastaurin -0.247 | alvocidib -0.038 | Tubastatin A 0.035 | [8] -0.078 | defactinib -0.132 | rucaparib 0.135 | [9] -0.133 | encorafenib 0.022 | [10] 0.034

NCBP2AS2 (UniProt Q69YL0)
Sequence of UniProt Q69YL0 (Q69YL0 whole entry, looked up): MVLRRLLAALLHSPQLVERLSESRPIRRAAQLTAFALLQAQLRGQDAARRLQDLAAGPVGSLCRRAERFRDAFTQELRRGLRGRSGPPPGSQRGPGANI
inactive: [1] -0.255 | volasertib -0.193 | [2] -0.1 | [3] 0.027 | [4] 0.026 | [5] -0.072 | rosiglitazone -0.063 | [6] 0.049 | saracatinib 0.056 | sotrastaurin 0.215 | alvocidib -0.004 | Tubastatin A -0.064 | [8] -0.005 | defactinib 0.013 | rucaparib -0.03 | [9] -0.081 | encorafenib 0.031 | [10] 0.031
active: [7] -0.906

NOS1AP (UniProt O75052)
inactive: [1] 0.092 | volasertib 0.035 | epoxomicin 0.056 | [3] 0.04 | [5] 0.225 | rosiglitazone -0.001 | alvocidib 0.179 | Tubastatin A -0.112 | [8] -0.089 | defactinib 0.193 | rucaparib -0.403 | encorafenib 0.092 | [10] -0.074

ORC5 (UniProt O43913)
inactive: [1] -0.196 | volasertib -0.42 | [2] 0.074 | [3] -0.071 | [4] -0.103 | [5] 0.105 | rosiglitazone 0.084 | [6] -0.029 | [7] -0.203 | saracatinib -0.081 | sotrastaurin 0.149 | alvocidib -0.195 | Tubastatin A 0.093 | [8] -0.097 | defactinib -0.182 | rucaparib 0.094 | [9] -0.009 | encorafenib 0.033 | [10] -0.05

NPC1L1 (UniProt Q9UHC9)
inactive: [1] -0.029 | volasertib -0.016 | [2] 0.2 | [5] -0.016 | rosiglitazone 0.045 | [6] -0.081 | saracatinib -0.026 | sotrastaurin 0.033 | alvocidib 0.013 | Tubastatin A 0.005 | defactinib -0.093 | rucaparib -0.06 | [9] -0.051 | encorafenib -0.038 | [10] 0.093

MRPS26 (UniProt Q9BYN8)
inactive: [1] 0.011 | volasertib -0.094 | epoxomicin 0.033 | [3] -0.094 | [4] -0.023 | [5] 0.003 | rosiglitazone 0.053 | [6] 0.052 | [7] -0.092 | saracatinib -0.094 | sotrastaurin -0.013 | alvocidib 0.025 | Tubastatin A 0.156 | [8] 0.003 | defactinib -0.01 | rucaparib 0.093 | [9] 0.122 | encorafenib 0.089 | [10] 0.003

NME2P1 (UniProt O60361)
Sequence of UniProt O60361 (O60361 whole entry, looked up): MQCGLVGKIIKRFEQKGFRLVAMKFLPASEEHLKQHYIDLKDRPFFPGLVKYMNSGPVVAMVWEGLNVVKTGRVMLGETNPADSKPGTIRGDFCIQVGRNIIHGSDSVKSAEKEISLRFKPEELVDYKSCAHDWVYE
active: rucaparib -0.814
inactive: [1] 0.117 | volasertib 0.03 | [2] -0.177 | epoxomicin 0.033 | [3] -0.162 | [4] 0.198 | [5] -0.021 | rosiglitazone 0.166 | [7] -0.074 | sotrastaurin 0.057 | alvocidib 0.004 | Tubastatin A 0.059 | [8] -0.145 | defactinib 0.034 | encorafenib 0.003 | [10] -0.017

NUP205 (UniProt Q92621)
Sequence of UniProt Q92621 (Q92621 whole entry, looked up): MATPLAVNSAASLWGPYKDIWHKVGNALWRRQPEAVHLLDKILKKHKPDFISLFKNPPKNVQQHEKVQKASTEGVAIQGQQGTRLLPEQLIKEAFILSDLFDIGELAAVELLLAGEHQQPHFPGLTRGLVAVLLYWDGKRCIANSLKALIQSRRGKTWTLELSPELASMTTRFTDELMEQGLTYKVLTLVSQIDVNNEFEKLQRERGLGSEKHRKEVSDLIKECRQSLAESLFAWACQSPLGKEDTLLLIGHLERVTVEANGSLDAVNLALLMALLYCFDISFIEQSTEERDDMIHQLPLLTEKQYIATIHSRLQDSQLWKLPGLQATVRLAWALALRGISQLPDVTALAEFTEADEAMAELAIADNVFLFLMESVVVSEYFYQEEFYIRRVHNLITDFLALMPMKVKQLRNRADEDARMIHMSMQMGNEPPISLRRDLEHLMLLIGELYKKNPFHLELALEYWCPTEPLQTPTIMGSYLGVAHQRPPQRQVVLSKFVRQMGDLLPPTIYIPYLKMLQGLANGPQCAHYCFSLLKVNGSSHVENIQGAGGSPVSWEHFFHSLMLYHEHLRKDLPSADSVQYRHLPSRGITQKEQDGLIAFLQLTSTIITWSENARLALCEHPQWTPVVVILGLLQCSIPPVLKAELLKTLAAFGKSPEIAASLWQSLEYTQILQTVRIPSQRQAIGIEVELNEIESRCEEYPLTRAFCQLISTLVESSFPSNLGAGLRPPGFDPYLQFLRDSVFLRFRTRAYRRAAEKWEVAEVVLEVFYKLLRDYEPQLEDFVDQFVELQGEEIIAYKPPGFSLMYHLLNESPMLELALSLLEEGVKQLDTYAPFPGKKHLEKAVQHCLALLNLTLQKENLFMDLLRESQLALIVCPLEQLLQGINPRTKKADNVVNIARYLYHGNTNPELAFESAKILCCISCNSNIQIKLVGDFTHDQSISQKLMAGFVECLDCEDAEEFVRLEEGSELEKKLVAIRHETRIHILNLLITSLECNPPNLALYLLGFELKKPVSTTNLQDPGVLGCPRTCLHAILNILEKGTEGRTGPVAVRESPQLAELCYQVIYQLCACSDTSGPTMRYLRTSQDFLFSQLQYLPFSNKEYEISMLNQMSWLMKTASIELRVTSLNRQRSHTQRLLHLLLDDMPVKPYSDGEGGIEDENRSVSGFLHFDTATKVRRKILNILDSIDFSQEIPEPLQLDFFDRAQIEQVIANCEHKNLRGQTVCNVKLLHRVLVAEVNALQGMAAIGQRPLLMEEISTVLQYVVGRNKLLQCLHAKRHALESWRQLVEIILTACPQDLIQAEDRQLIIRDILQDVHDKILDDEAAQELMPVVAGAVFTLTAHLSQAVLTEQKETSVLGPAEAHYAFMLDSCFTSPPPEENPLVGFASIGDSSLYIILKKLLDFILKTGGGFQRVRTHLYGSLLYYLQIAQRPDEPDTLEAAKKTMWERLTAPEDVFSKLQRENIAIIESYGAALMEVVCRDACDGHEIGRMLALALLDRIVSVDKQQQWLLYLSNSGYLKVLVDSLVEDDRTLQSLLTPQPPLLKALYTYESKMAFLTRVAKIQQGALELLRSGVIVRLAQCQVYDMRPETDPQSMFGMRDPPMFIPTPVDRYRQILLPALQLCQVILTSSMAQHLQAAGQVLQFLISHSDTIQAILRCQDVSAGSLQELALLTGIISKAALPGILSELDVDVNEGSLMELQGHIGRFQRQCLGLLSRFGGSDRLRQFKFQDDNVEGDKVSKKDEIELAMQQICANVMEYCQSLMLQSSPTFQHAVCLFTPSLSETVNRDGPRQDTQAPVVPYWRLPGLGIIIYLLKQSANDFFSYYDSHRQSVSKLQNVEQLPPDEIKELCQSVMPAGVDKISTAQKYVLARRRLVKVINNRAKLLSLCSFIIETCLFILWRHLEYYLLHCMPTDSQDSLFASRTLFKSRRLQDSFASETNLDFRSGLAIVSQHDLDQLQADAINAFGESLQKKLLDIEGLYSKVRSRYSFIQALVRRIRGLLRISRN
active: volasertib -0.35 | [7] -0.233
inactive: [1] -0.108 | [2] 0.079 | epoxomicin -0.071 | [3] -0.036 | [4] -0.013 | [5] 0.032 | rosiglitazone 0.041 | [6] -0.041 | saracatinib -0.003 | sotrastaurin -0.057 | alvocidib -0.127 | Tubastatin A 0.023 | [8] -0.024 | defactinib -0.132 | rucaparib -0.065 | [9] -0.012 | encorafenib 0.096 | [10] -0.038

OXR1 isoform 2 (UniProt Q8N573)
inactive: [1] -0.092 | volasertib -0.09 | [2] -0.082 | epoxomicin 0.127 | [4] 0.056 | [5] -0.004 | [6] -0.015 | [7] -0.244 | saracatinib -0.138 | alvocidib 0.051 | Tubastatin A -0.038 | defactinib -0.067 | rucaparib -0.008 | [9] 0.092 | encorafenib -0.022 | [10] 0.047

MLX (UniProt Q9UH92)
active: volasertib -0.734
inactive: [1] 0.047 | [2] -0.007 | epoxomicin 0.162 | [3] -0.04 | [4] 0 | rosiglitazone 0.052 | [6] 0.142 | [7] -0.315 | saracatinib -0.171 | sotrastaurin -0.084 | alvocidib -0.037 | Tubastatin A 0.075 | [8] -0.149 | rucaparib -0.169 | [9] 0.004 | encorafenib 0.149

NIPSNAP3B (UniProt Q9BS92)
active: rucaparib 0.31
inactive: [1] -0.238 | volasertib -0.028 | [2] 0.039 | [3] -0.039 | [4] -0.019 | [5] -0.088 | rosiglitazone -0.069 | [6] -0.176 | [7] 0.073 | saracatinib 0.122 | sotrastaurin 0.066 | alvocidib -0.029 | Tubastatin A 0.01 | [8] 0.112 | defactinib -0.026 | [9] -0.088 | encorafenib -0.289 | [10] 0.008
